Artemis endo inh = inhibitors of human Artemis endonuclease activity | Q96SD1 | recombinant Artemis, quenched FAM hairpin cleavage fluorescence | inhibition, % at 10 µM | hit rate 0.78% among 30,000 | AID 686954;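 active = at 10 µM dose, at least 30% inhibition, measured as corrected fluorescence normalized to stimulator and neutral control wells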
Target sequence (Q96SD1 whole entry, looked up): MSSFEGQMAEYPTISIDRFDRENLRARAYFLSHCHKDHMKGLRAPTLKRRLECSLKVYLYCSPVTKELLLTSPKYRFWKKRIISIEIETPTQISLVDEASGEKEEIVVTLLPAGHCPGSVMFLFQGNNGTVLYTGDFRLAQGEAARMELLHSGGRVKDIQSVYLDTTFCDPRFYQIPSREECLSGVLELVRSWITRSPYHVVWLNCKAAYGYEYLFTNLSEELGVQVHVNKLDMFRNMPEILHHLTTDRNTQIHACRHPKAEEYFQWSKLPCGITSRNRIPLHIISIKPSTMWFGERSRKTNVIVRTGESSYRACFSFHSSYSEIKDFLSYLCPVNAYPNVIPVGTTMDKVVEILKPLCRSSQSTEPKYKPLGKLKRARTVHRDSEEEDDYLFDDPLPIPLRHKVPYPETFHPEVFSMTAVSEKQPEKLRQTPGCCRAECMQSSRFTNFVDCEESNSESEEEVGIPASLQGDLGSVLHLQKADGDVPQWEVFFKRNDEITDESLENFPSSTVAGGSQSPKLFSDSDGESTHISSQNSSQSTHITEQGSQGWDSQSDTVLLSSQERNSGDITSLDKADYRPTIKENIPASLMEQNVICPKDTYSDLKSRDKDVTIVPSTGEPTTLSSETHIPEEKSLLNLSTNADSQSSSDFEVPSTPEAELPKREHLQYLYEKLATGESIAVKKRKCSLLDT
* = called active by the depositor. The entries come from a sample that favours hits as a whole.

SMILES	Artemis endo inh
COC(=O)\C(C(C)=O)=C(/C=C/C=C/C=C/N(C)C)N(C)C	-51
CNc1nc(-c2c[nH]c3ccccc23)cs1	38*
COc1ccc(Cl)cc1Nc1nc(C)cc(C)c1C(N)=O	-7
COc1ccc(-c2nnc(SCC(=O)Nc3sc4c(c3C#N)CCC4)n2CC2CCCO2)cc1 (centres undefined)	42*
Cc1ccc(C(=O)c2c(C)oc3c2C(=O)C(=O)c2ccccc2-3)cc1	55*
CCOc1ccc(C(=O)Nc2ccc(N3CCCC3)cc2)cc1	27
c1ccc(CN2CCN(c3nc(-c4ccccc4)nc4ccccc34)CC2)cc1	4
c1ccc(-c2ccc(C3=Nn4c(Cn5nnc6ccccc65)nnc4SC3)cc2)cc1	33*
c1ccc(-c2cn3c(n2)SCC3)cc1	-5
COc1ccc(-c2csc(NC(=O)C3CCCCN3S(=O)(=O)c3ccccc3)n2)cc1 (centres undefined)	10
Cc1ccc(-c2cc(C(F)F)n3ncc(C(=O)Nc4c(C)nn(Cc5c(Cl)cccc5Cl)c4C)c3n2)cc1	32*
CC(=O)C1=C(C)NC(SCc2cccc([N+](=O)[O-])c2)=C(C#N)C1c1ccco1 (centres undefined)	5
COc1ccc(O)c(/C=N/Nc2nc(Nc3ccccc3)nc(-n3nc(C)cc3C)n2)c1	102*
S=c1[nH]nc(-c2ccccc2)o1	2
CC(C)Cn1c2c(c(O)c(C(=O)Nc3ncccc3O)c1=O)CCCC2	30*
CCCCn1c2nc3ccccc3nc2c2c(=O)n(CCC)cnc21	7
COc1cc(NCCCC(C)N)c2ncccc2c1 (centres undefined)	55*
Cc1nc2ccc(S(=O)(=O)NCC(=O)N3CCC(C)CC3)cc2s1	3
COc1cccc(C2CC(c3ccc(Cl)cc3Cl)Nc3nc(N)nn32)c1 (centres undefined)	0
CCC1CCCCN1S(=O)(=O)c1ccc(C(=O)Nc2nnc(-c3ccccc3Cl)o2)cc1 (centres undefined)	36*
O=C1CN(C(=O)COC(=O)c2ccccc2NCc2ccco2)c2ccccc2N1	8
O=C(OCc1cnc(Cl)s1)c1cccc(Cl)c1Cl	2
Cc1nc(=S)n(-c2ccccc2)[nH]1	-5
CCCCCCn1c(N2CCN(c3ccccc3)CC2)nc2c1c(=O)[nH]c(=O)n2C	11
Cc1cc(NS(=O)(=O)c2ccc(Nc3nc(-c4sc(N)nc4C)cs3)cc2)no1	59*
SMILES	Artemis endo inh
CCOC(=O)c1c(NC(=O)C(C)NCc2ccco2)sc2c1CCC(C)C2 (centres undefined)	5
CCN1CCc2c(sc(NC(=S)NC(=O)c3ccccc3)c2C#N)C1	1
COc1cc(NC(C)C(=O)N2CC(C)OC(C)C2)cc(OC)c1 (centres undefined)	5
Cc1nc(C)c(C(=O)Nc2ccccc2)s1	-4
CCCCn1c(NC(C)CC)nc2c1c(=O)[nH]c(=O)n2C (centres undefined)	1
Cc1cc(NS(=O)(=O)c2ccc(NC(=S)NC(=O)c3ccc(Cl)cc3Cl)cc2)no1	30*
N#CCc1ccc(C(=O)c2ccccc2F)s1	-5
Cc1nc2ccccc2nc1N1CCOCC1	4
CCOc1cc(C)c(Cl)cc1S(=O)(=O)NCC1CCCO1 (centres undefined)	0
CCOC(=O)c1ccc(NC(=O)CCOc2ccccc2)cc1	2
CN(C)S(=O)(=O)c1cccc(C(=O)NCc2cccs2)c1	-7
CCN(CC)C(=O)C(=O)N/N=C/c1cccs1	53*
CC1(C)C(=O)OC(c2ccccc2)C2(CCCC2)C1=O (centres undefined)	-2
COc1ccc(/C=N/Nc2ccccc2)cc1Cn1nc(C)c([N+](=O)[O-])c1C	1
CCOc1cccc(-c2nn3c(-c4cc(C)[nH]n4)nnc3s2)c1	6
COC1(c2ccccc2)NC(=S)NN=C1c1ccccc1 (centres undefined)	1
O=C(NCC(c1cccnc1)N1CCN(c2ccccc2F)CC1)c1cccc(Cl)c1 (centres undefined)	1
Cc1cc(=O)[nH]c(/N=C(\N)Nc2cccc3ccccc23)n1	-2
Cc1ccc(N2CCN(C(=O)c3ccccc3NC(=O)C3CC=CCC3C(=O)O)CC2)cc1 (centres undefined)	16
CCC(=O)Nc1ccc(N2CCN(Cc3ccccc3)CC2)cc1	11
N#Cc1c(C(F)(F)F)cc(C2CC2)nc1N1CCCC1	2
CCn1cc(C(=O)NCc2ccc3c(c2)OCO3)c(=O)c2cc(F)c(N3CCN(C(=O)c4ccco4)CC3)cc21	17
O=c1oc2cc(Cl)ccc2n1CSc1nc2ccccc2s1	10
O=c1cc(-c2ccccc2)nc2nc(-c3ccco3)[nH]n12	36*
CNc1nc(C)cc(C)c1S(=O)(=O)c1ccc(C)cc1	4
SMILES	Artemis endo inh
Cc1cc(Cl)ccc1OC(C)C(=O)N1CCCN(C(=O)C(C)Oc2ccc(Cl)cc2C)CC1 (centres undefined)	9
CCn1c(=O)c(C(=O)Nc2nc3ccccc3[nH]2)c(O)c2ccccc21	50*
O=C(c1c(F)cccc1F)N(Cc1ccccn1)C1CC1	8
N=c1c2c3c(sc2ncn1CCCO)CCCC3	-3
CCn1cc(/C=N/N=C2\CCC3C4CCc5cc(O)ccc5C4CC[C@]23C)c(C)n1 (some centres undefined)	4
C=CCn1c(SCC(=O)Nc2ncc(Cc3cc(Cl)ccc3Cl)s2)nnc1-c1ccncc1	-1
CCC(c1nnnn1C(C)(C)C)N1CCN(c2cc(Cl)ccc2C)CC1 (centres undefined)	-3
CCn1c2ccccc2c2cc(NS(=O)(=O)c3ccccc3C)ccc21	3
COC(=O)C(C)Sc1snnc1-c1ccccc1 (centres undefined)	-9
O=C(O)CCC(=O)Nc1nc(-c2ccccc2)cs1	2
Cn1cccc1/C=N/n1c(-c2ccccc2)n[nH]c1=S	-1
Cc1cccc(-n2cnc3c(c2=O)c2nc4ccccc4nc2n3Cc2ccco2)c1	16
Cc1cc(/C=N/n2cnnc2)c(C)n1-c1cccc(Cl)c1	10
CCOC(=O)c1c(NC(=O)CSc2nncs2)sc(C)c1C	-5
O=C(CSCc1cccc(Cl)c1)N1CCN(Cc2ccc3c(c2)OCO3)CC1	3
COc1cccc(-c2cc(C(F)(F)F)n3ncc(C(=O)O)c3n2)c1	-2
Cc1ccc(N=Nc2c(=O)[nH]n3c(=O)cc(C)[nH]c23)cc1	12
O=C(Nc1ccccc1)c1sc2cc(C(F)(F)F)cnc2c1-c1cccs1	5
Cc1ccc(/C(O)=C2\C(=O)C(=O)N(c3cc(C)on3)C2c2cccc(Br)c2)cc1 (centres undefined)	12
O=C(CSc1nccn1-c1ncc(C(F)(F)F)cc1Cl)c1ccc(Cl)cc1	9
CC1=C(OC(=O)c2ccccc2)C(C)(C)C(c2ccc(Br)cc2)OC1=O (centres undefined)	0
CC(=O)c1c(C)[nH]c(C(=O)COC(=O)CN(C)S(=O)(=O)c2ccc(Cl)cc2)c1C	4
O=C(Nc1ccc2oc(-c3cccc4ccccc34)nc2c1)c1ncn[nH]1	32*
CC1(C)Cc2c(cnn2-c2ccccc2)-c2c1c1ccccc1n2CC(O)CBr (centres undefined)	3
Oc1c(Br)cc(C2N=C(c3ccccc3Cl)NO2)cc1Br (centres undefined)	31*
O=C(CCc1ccccc1)NC(NC(=S)Nc1ccc(Cl)cc1)C(Cl)(Cl)Cl (centres undefined)	6
Cc1ccccc1Nc1cc2ccccc2c(=O)[nH]1	31*
Cc1cccc(NC(=O)c2ccc3ccccc3n2)c1C	-2
O=C(NCc1ccco1)c1cc(-c2ccccc2)nc2ccccc12	-2
